Data as given in ChEMBL document CHEMBL3988442, “University of Dundee, Small-Polar-MMV Screening Library” (2021).

What was measured:
[1] = biological target: T1, Aspartate--tRNA(Asp/Asn) ligase (Mycobacterium tuberculosis (strain ATCC 25618 / H37Rv)) (UniProt P9WFW3); assay: Assay for Asp RNA synthetase-1 from Mycobacterium tuberculosis; format: functional; design: scale not given: direction of the effect not stated beside the values; conditions: 30 µM; note: in the data most compounds retested in dose-response had high values
T1 sequence (whole entry): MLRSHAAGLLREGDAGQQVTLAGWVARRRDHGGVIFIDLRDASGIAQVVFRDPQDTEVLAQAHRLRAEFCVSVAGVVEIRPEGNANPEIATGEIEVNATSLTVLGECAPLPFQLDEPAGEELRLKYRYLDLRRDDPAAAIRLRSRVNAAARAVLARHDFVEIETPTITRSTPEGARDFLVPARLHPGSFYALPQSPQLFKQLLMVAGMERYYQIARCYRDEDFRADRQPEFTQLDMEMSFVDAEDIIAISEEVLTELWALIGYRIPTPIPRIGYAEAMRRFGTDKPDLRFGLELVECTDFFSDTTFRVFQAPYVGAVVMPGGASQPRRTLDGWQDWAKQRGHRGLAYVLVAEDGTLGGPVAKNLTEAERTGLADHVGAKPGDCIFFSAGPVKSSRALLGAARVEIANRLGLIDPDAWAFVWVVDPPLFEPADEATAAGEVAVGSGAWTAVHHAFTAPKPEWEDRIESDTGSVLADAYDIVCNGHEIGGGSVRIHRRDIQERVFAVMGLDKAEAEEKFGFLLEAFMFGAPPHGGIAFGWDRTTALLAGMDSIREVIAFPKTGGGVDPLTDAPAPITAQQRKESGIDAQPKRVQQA

[2] = biological target: Shiga toxin 2 (Escherichia coli O157:H7) (UniProt P09385+P09386); assay: E. coli 0.157:H7 Shiga Toxin SOP - stx2 screening assay; format: functional; design: scale not given: direction of the effect not stated beside the values; conditions: 30 µM

SMILES	Percent Effect [1] [%]	Percent Effect [2] [%]
CCc1c(C)nc2n(c1=O)CC(C(=O)Nc1nc3c(s1)CCCC3)CS2 (stereo not given)	2.32	-5.2
Cc1cc(C2CCCN2CC(=O)N(CCC#N)c2ccccc2F)on1 (stereo not given)	3.09	0.491
COc1cccc(S(=O)(=O)NC(=O)COC2CCCC2)c1	2.03	-4.79
CC(C)c1n[nH]c(C(=O)Nc2ccncc2)c1Br	-4.8	4.1
Cc1cnn(CC2CN(Cc3nc(N)c4ccccc4n3)CCO2)c1 (stereo not given)	3.58	20.2
N#Cc1ccc(C(=O)N2CC[C@H]3[C@@H]2CCC(=O)N3c2ccccc2)cc1	0.485	-9.64
Cc1cccnc1NCCNC(=O)[C@H]1CNC[C@@H](C(=O)N2CCCC2)C1	-0.342	-7.88
Cc1cc2n(n1)CC(CNCc1cnn(-c3ccccc3)c1)CN2 (stereo not given)	-1.15	7.05
CCc1nnc(CN(C)c2nc(C(C)C)nc3c2cnn3C)o1	5.74	-7.55
CCCS(=O)(=O)c1ncc(CN2CCC(CO)CC2)n1CC1CCCO1 (stereo not given)	-5.1	-15.9
Cc1nnc(NC(=O)NC2CCOc3ccccc32)s1 (stereo not given)	1.16	-1.42
c1cnnc(N2CCCC2CNCc2nc(-c3ccsc3)no2)c1 (stereo not given)	-0.433	-0.726
Fc1cccc(N2C[C@H]3CCN(c4cccnc4)C[C@H]3C2)c1	6.15	-16.5
CNS(=O)(=O)c1cccc(CNc2nccc(C(F)(F)F)n2)c1	3.75	4.67
Cc1cc(CN2CCOC(CN(C)C)C2)no1 (stereo not given)	1.81	26.2
CCOC(=O)N1CCC(C(=O)c2cc(F)ccc2F)CC1	1.26	36.2
O=C(NCc1csc(Br)c1)c1ccncc1	-0.335	-44.3
Cc1occc1C(=O)N1CCC2(CC1)NC(=O)CC2c1cnn(C)c1 (stereo not given)	-0.199	-2.15
OC1(Cn2ccc3ccncc32)CCN(Cc2ccccn2)CC1	-0.402	-26.5
CC(=O)c1cccc(NC(=O)CN2CCCCC2C2OCCO2)c1 (stereo not given)	1.76	-1.62
CCn1nccc1CNC(=O)C1CCCC1	11.4	-65.5
CCc1nnc(CNCC2CCCN2c2cccnn2)o1 (stereo not given)	-1.12	-52.3
CN(C)S(=O)(=O)N1CC[C@@H]2CN(Cc3cnn(C)c3)C[C@@H]2C1	6.22	-8.71
Cc1csc(N2CCN(CCc3ccccn3)CC2C)n1 (stereo not given)	-6.27	-7.75
O=C(NCc1cncc2c1CCN(Cc1cccc(F)c1)C2)C1CC1	1.78	-32.2

SMILES	Percent Effect [1] [%]	Percent Effect [2] [%]
COc1cn(-c2ccccc2)nc1C(=O)NCCCN1CCCC(C)C1 (stereo not given)	-1.18	7
Cc1nc(CCNC(=O)N2CCC(Cc3cnn(C)c3)C2)cs1 (stereo not given)	-5.21	-13.9
CCOC(=O)NC(CNC(=O)c1ncccn1)CC(C)C (stereo not given)	6.25	4.71
CN(C)C(=O)CC1CC2(CCN(C(=O)N(C)C)CC2)Oc2ccccc21 (stereo not given)	1	-12.4
O=C(c1cnco1)N1CCCC(Cc2nccs2)C1 (stereo not given)	1.57	-2.47
CN(C)C1CCN(C(=O)c2ccc(Cn3ccccc3=O)o2)CC1	1.63	-10.4
CC(C)N1CCC(N2CCN(C3CCC3)CC2CCO)CC1 (stereo not given)	-3.4	-0.0599
O=C(NCC1CCOC1)c1cc(-c2cccc(Cl)c2)on1 (stereo not given)	1.64	-6.35
O=C(c1ccc[nH]1)N1C[C@H](OCc2cccnc2)[C@H]2COC[C@H]21	2.69	-6.45
CCn1nc(C)c2nc(C(C)C)nc(NCCOC)c21	-2.09	-4.71
COc1ccccc1Oc1ncccc1CNC(=O)[C@@H](C)NC(C)=O	0.362	-19.5
NCC(=O)N1CCCC(c2cncc(Nc3ncccn3)n2)C1 (stereo not given)	1.44	1.91
O=C(c1ccncc1)N1CCC2(CC1)CC(Oc1cccnc1)CO2 (stereo not given)	4.1	12.2
CC(CCc1ccco1)NC(=O)Nc1cc(C(F)(F)F)c[nH]c1=O (stereo not given)	0.141	36.5
Cn1nc(CNC(=O)NCc2ccc(Cl)cc2)c2c1CCOC2	1.91	-9.65
Cc1nc(CN(C)C2CCN(Cc3ccno3)C2)no1 (stereo not given)	-4.76	-31.6
O=C(NCCN1CCOCC1)NCC(O)c1cccc(F)c1 (stereo not given)	2.52	4.91
CC(C)c1nn(CC(=O)N2CCCCC2)c(=O)c2c1cnn2C(C)(C)C	-5.41	2.7
C1CC(CN2CCO[C@H]3[C@H](OCC4CC4)CC[C@@H]32)CCO1	0.999	-6.68
O=C(C1CC1)N1CCCC1C1CCN(Cc2ccccc2)CC1 (stereo not given)	-4.34	-13.2
Cc1nc(CN2CCCC(NCCOc3ccccc3)C2)no1 (stereo not given)	-8.02	-0.215
CN(Cc1ccsc1)C(=O)c1cccc(NS(C)(=O)=O)c1	-4.16	-32.9
Cc1ccc(C(=O)NC(C)CN2CCCC2=O)c(=O)[nH]1 (stereo not given)	-2.42	-3.66
Cc1cccc(N2CC[C@@H]3CN(Cc4csc(C)n4)CCO[C@@H]3C2)n1	-1.08	-42.6
c1cc(CNCC2CNc3ccnn3C2)cc(N2CCCCC2)n1 (stereo not given)	-2.55	-110

SMILES	Percent Effect [1] [%]	Percent Effect [2] [%]
COc1ccnc(N2CCN(C(=O)CN3CCCC3=O)CC2)n1	-1.88	13.5
CCCC(=O)N1CC[C@@H]2[C@H](CC1)N(Cc1cccnc1)CCS2(=O)=O	-0.493	-7.37
Cc1cc(C2CCCN2CCCc2nc3ccccc3o2)on1 (stereo not given)	-0.533	28.6
OC(COCc1ccccc1F)CN1CCc2c(ncn2C2CC2)C1 (stereo not given)	-6.48	-4.88
Cc1cccc(C(=O)N2C[C@@H]3CCN(c4cccnc4)C[C@@H]3C2)c1	3.96	-5.99
CNc1cc(N2CCCC2CNCc2c[nH]nc2C(C)(C)C)ncn1 (stereo not given)	1.25	-11.5
CC(=O)NCC1CCN(CC2CCOc3ccccc3C2)CC1 (stereo not given)	1.5	1.04
Cc1cnn(C2CN(CC(=O)NCc3ccccn3)C2)c1	5	21.1
CC(NC(=O)CN(C)S(C)(=O)=O)c1nnc2n1CCCCC2 (stereo not given)	5	-25.1
Cc1noc(C)c1C(=O)NCc1ccc(N2CCOC(C)C2)nc1 (stereo not given)	-1.75	-60.1
CN(C)C(=O)Cc1nc(CN2CCOC(Cn3cccn3)C2)cs1 (stereo not given)	-3.5	-20.8
CN(C)CCN(Cc1cccc(C(F)(F)F)c1)C(=O)c1cc[nH]n1	0.947	-18.8
Cc1ccc(NC(=O)C2=CN=S=N2)cc1	-2.07	-19.2
Cc1cnn(CC2CCCN2C(=O)CCc2nc3ccccc3[nH]2)c1 (stereo not given)	-0.857	-31.6
Cc1nc(CNCC2CN(C)CCO2)cs1 (stereo not given)	-3.4	-38.1
CNC(=O)[C@H]1C[C@H]2OCC[C@H]2N(Cc2cccc3ccccc23)C1	0.598	-15.6
CN1CC2(CCN(Cc3ccoc3)CC2)COc2ccccc2S1(=O)=O	-0.268	-18.6
Cc1nc(C)n(CC2CCCN2Cc2ccn(-c3ccccc3)n2)n1 (stereo not given)	0.0463	-14.6
O=C1NC2(CCN(Cc3cccnc3)CC2)CC1c1ccncc1 (stereo not given)	7.31	-19.6
O=C(NCCCn1cccn1)C1(c2ccc(Br)cc2)CC1	0.575	8.42
COc1cccc2c1OCC(CNC(=O)CCCN1CCOCC1)C2 (stereo not given)	4.84	5.01
OC(CN1CCCCCCC1)c1ccc(F)cc1 (stereo not given)	-2.26	10.8
CCc1nnc2n1CCN(C(=O)c1cc3cc(F)ccc3[nH]1)C2	-1.91	-31.4
Cc1nn(C)c(N(C)C)c1CNCc1cccc(OCCN(C)C)c1	-1.92	27.4
Cc1nc(COc2cccc(C#N)c2)no1	-0.618	0.222
